# High-throughput results: PubChem BioAssay, National Center for Advancing Translational Sciences (NCATS)
# The list is not random: actives were taken first. Their share in the collection is about 1.3%.
# KCNH2 3.1 block = KCNH2 3.1 (human) potassium channel inhibition | U2OS KCNH2 3.1, thallium flux FluxOr; hits give low values | activity change, % (tested at about 1.8 µM) | 0.95% of 340,000 active | AID 720553;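 active = maximum activity change below -70%; inconclusive = maximum activity change from -70% to -50%; inactive = maximum activity change above -50%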;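 also: thallium influx rate constant from kinetic fluorescence after stimulation buffer; % is scaled to controls: 0 for no effect and ±100 for the full control effect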
#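 We transduce U2OS cells with the mutant 3.1 virus, culture them overnight, load FluxOr with Red40 quencher for 45 min, then add stimulation buffer and read kinetically for 2 min to derive a normalized rate constant.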
# TRPML1 agonist = human mucolipin-1 channel agonism. TRPML1-expressing cells, Ca2+ dye fluorescence, FDSS. activation, % (no concentration beside the values). 0.12% of 410,000 active. AID 624414; in the data active = activation above about 50%; inconclusive = mostly about 30% to 49%; also: 0% is about no effect
# Target sequence (Q9GZU1 whole entry, looked up): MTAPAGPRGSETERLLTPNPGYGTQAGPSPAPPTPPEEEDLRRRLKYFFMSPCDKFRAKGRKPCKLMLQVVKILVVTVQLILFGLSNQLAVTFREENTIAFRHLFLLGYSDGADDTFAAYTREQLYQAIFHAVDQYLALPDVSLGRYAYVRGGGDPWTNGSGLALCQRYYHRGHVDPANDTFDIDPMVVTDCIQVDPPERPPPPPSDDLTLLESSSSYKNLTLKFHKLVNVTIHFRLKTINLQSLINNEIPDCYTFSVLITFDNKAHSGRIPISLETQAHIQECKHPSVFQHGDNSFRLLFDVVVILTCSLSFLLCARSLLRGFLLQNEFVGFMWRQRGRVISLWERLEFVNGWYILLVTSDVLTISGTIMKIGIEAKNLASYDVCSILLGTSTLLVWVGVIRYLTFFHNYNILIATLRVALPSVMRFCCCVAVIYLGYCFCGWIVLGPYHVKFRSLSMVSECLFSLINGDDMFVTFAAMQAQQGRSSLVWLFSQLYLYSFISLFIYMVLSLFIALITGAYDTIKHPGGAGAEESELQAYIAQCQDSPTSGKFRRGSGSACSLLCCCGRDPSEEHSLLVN
#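 Tetracycline-induced TRPML1-DL cells are seeded and incubated overnight before loading with a no-wash Ca2+ dye and quencher. Agonist activity is taken from the 110 s fluorescence read following compound pin-transfer on an FDSS, before EC80 54-4 challenge.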
# hERG WT inh = inhibitors of human wildtype KCNH2 potassium channel; 0.37% of 340,000 active; U2OS, BacMam KCNH2, thallium flux FluxOr; hits give low values; activity change, % at 1.84 µM;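 active = maximum activity change below -70%; inconclusive = maximum activity change between -70% and -50%; inactive = maximum activity change above -50%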; also: % is scaled to controls: 0 for no effect and ±100 for the full control effect
#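 U2OS cells transduced with wild-type KCNH2 virus are loaded with FluxOr dye for 45 min, and thallium flux is measured in kinetic reads before and after stimulation buffer. Rate constants are normalized to DMSO controls.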
# TRPV1 ag = activates the human vanilloid receptor TRPV1; Q8NER1; TRPV1-expressing cells, Fluo-8 calcium influx, agonist mode; activation, % at 8.33 µM; 0.19% of 320,000 active; in the data active = activation above about 80%; inconclusive = between about 30% and that limit; also: 0% is about no effect
#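 TRPV1-expressing cells were cultured overnight at 35.5C and loaded with Fluo-8 calcium dye for 40 to 90 min at room temperature. After a 10 s baseline, compound was added and calcium influx was read kinetically for 3 min (ex 480/em 520 nm).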
# TRPML1 inh = human mucolipin-1 channel inhibition; AID 624415; 0.02% of 390,000 active; activity change, negative = inhibition, % (test concentration not listed); TRPML1-inducible cells, Ca2+ dye fluorescence, FDSS; hits give low values; inhibition of EC80 agonist-evoked calcium signal; in the data active = activity change below about -50%; inconclusive = between about -30% and that limit;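 also: stimulus is agonist 54-4 at its EC80 concentration; % is scaled to controls: 0 for no effect and ±100 for the full control effect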
#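 Tet-induced TRPML1-DL cells loaded with Ca8 no-wash calcium dye were read kinetically on FDSS. Compound addition was followed by EC80 agonist 54-4 (4 uM final); inhibition was read over 110 s.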
# TRPV1 PAM = potentiators of human vanilloid receptor 1 (TRPV1) | Q8NER1 | potentiation, % at 8.33 µM | TRPV1-expressing cells, Fluo-8 calcium influx, capsaicin EC20 potentiation | 0.02% of 320,000 active | AID 540277; in the data active = potentiation above about 80%; inconclusive = between about 30% and that limit; also: 0% is about no effect
#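 Cells expressing TRPV1 were dye-loaded with Fluo-8 and read kinetically: 10 s baseline, 3 min after compound (agonist portion), then 2 min after EC20 capsaicin (allosteric enhancer portion). Calcium-bound dye fluorescence at 480/520 nm.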
# * hit, by the source's call; ? = inconclusive; nt = not tested or not shown.
SMILES,KCNH2 3.1 block,TRPML1 agonist,hERG WT inh,TRPV1 ag,TRPML1 inh,TRPV1 PAM
O=S(=O)(c1ccccc1C(F)(F)F)N1CCN(c2nc(-c3cccs3)nc3ccccc23)CC1,nt,0.0,nt,nt,nt,nt
N#Cc1cc(C(=O)c2cc(F)ccc2O)cn(-c2nccs2)c1=O,-6.8,124.4*,0.7,?,-14.2,-16.6
COC(=O)c1ccccc1N(Cc1ccccc1)S(C)(=O)=O,-4.9,-0.2,-10.0,-2.0,-1.2,-0.2
CC(=O)N1CCCc2cc(S(=O)(=O)N(C)CC(=O)Nc3ccc(C(C)C)cc3)ccc21,nt,-0.2,nt,nt,-8.1,nt
CC(=O)Nc1ccc(OCC(O)Cn2cccn2)cc1 (configuration not stated),-200.9*,nt,-1.1,1.1,nt,-1.8
COc1ccc(C(CCNCc2ccccc2)c2ccc(F)cc2)cc1 (configuration not stated),-75.4*,0.2,-15.5,10.0,36.3,-9.0
COc1ccc(CNCC(O)(c2ccccc2)c2ccc(F)cc2)cc1OC (configuration not stated),0.0,3.9,-15.7,1.0,-3.7,-0.2
CN(C)c1ccc(/C=N/NC(=O)c2nnn(-c3nonc3N)c2CN2CCCCCC2)cc1,-37.8,0.7,6.6,nt,3.1,nt
C=C[C@H](CC(C)C)N(Cc1ccccc1)S(=O)(=O)N(Cc1ccccc1)[C@H](C=C)CC(C)C,nt,-0.3,nt,nt,nt,nt
COc1cc(C(=O)N(C)CC2CCN(CCc3cccc(C(F)(F)F)c3)CC2)ccc1C,-71.9*,0.0,-1.5,3.7,10.0,5.2
CC(=O)Nc1ccc(NC(=O)CCc2c(C)nc3c(c(C)nn3-c3ccc(C)cc3)c2C)cc1,nt,-0.2,nt,nt,-9.4,nt
N#C/C(=C\c1cn(CCOc2ccccc2)c2ccccc12)C(=O)NCc1ccco1,-7.8,1.5,4.6,nt,14.5,nt
COCc1ccc(CN2CCC(C(=O)Nc3cccc(-c4cscn4)c3)CC2)o1,-1.8,0.0,7.2,-1.0,0.9,1.5
Cc1cc(CNC(=O)C2CCC(=O)N(CCc3cccc(F)c3)C2)nn1C (configuration not stated),2.7,-0.2,-5.2,-0.8,10.3,-12.3
CCCOc1cccc(OCCSc2nc(C)cc(=O)[nH]2)c1,10.4,2.4,8.1,81.6*,44.3,-3.2
OC(COCc1ccc(Cl)cc1)CN1CCCCC1 (configuration not stated),-4.6,0.6,8.4,-2.1,1.3,-5.1
O=C(N/N=C\c1ccc(Cl)cc1)C1=NOC2COC3(CCN(c4ccc([N+](=O)[O-])cc4)CC3)OCC12 (configuration not stated),-103.5*,nt,-37.8,1.2,nt,17.5
Cc1ccc(C(=O)ON=C2CCN(c3ccc([N+](=O)[O-])cc3)CC2)cc1,-102.6*,-0.4,-109.3*,2.1,-0.7,-5.2
O=C(Nc1cccc(S(=O)(=O)N2CCOCC2)c1)C1CC1,-12.5,-0.8,-8.0,nt,12.1,nt
COc1cccc(CN2CC(C(=O)NCCCc3ccncc3)CCC2=O)c1 (configuration not stated),-3.5,0.9,-7.2,-0.3,-3.8,-11.9
CC(C)=C(NC(=O)c1ccccc1)C(=O)NCc1ccccc1,-117.6*,-0.1,-7.8,0.9,-3.2,12.3
Cc1ccc(S(=O)(=O)Nc2ccccc2NS(=O)(=O)c2ccc(C)cc2)cc1,nt,-1.3,nt,nt,nt,nt
S=C(NCCc1ccccc1)N1CCN(C23CC4CC(CC(C4)C2)C3)CC1,-88.4*,4.1,-5.6,6.6,15.7,-9.8
COc1ccc(C(CCNC(C)c2ccccc2)c2ccc(F)cc2)cc1 (configuration not stated),-2.4,-0.2,-75.7*,7.0,-11.8,-6.4
COc1cccc(CN2CCC(C(=O)Nc3ccc(-c4cccc(C)c4)cc3)CC2)c1O,-94.8*,-0.5,-8.3,3.1,0.9,2.0
SMILES,KCNH2 3.1 block,TRPML1 agonist,hERG WT inh,TRPV1 ag,TRPML1 inh,TRPV1 PAM
CCCOc1ccc(Oc2nc(NC)nc(N3CCOCC3)n2)nn1,nt,1.3,nt,nt,-17.4,nt
Cc1cccc(-n2c(N)c(-c3nc4ccccc4n3C)c3nc4ccccc4nc32)c1,-96.3*,2.9,-133.8*,6.8,-17.2,2.6
CC(C)Oc1ccc(-c2nc(-c3cccnc3)no2)cc1,nt,-0.8,nt,nt,nt,nt
CCCCNC(=O)Cn1cnc2ccc(S(=O)(=O)N3CCC(C)CC3)cc2c1=O,-11.7,1.3,-2.2,0.2,4.9,3.8
COc1ccc(C(=O)N(Cc2sccc2C)C2CCS(=O)(=O)C2)cc1Cl (configuration not stated),nt,0.4,nt,nt,-5.2,nt
COc1ccccc1-c1nn2c(-c3cc(C)[nH]n3)nnc2s1,nt,-1.2,nt,nt,nt,nt
CC(CCc1ccccc1)NC(=O)C(=O)NCCO (configuration not stated),-77.6*,0.9,8.0,-1.6,-17.6,13.5
CCN(CC(=O)NC(C)C)C(=O)C(CCSC)NC(=O)c1cccc(C)c1 (configuration not stated),-200.9*,-1.3,-154.8*,-1.1,-5.6,2.5
N#CC1(NC(=O)COC(=O)c2ncc(Cl)c(Cl)c2Cl)CCCCC1,-72.8*,-0.4,-2.5,12.8,-0.3,-11.1
COc1ccc(/C=N/NC(=O)c2ccncc2)cc1CN1CCN(c2ccc(F)cc2)CC1,-89.6*,-1.1,18.0,14.5,0.1,-8.0
CCN(CC)CCOC(=O)C(Cc1ccco1)Cc1cccc2ccccc12 (configuration not stated),-73.8*,0.0,-7.0,nt,0.2,nt
Cc1ccc2nc(C)c(C(=O)O)cc2c1,-3.3,0.6,-1.2,0.9,-21.7,3.9
O=C(Nc1ccc(CN2CCOCC2)cc1)c1ccc(-c2cccc(Cl)c2)o1,-49.4,0.2,-0.6,nt,-0.1,nt
CCOC(=O)[C@H]1[C@H]2COc3ccc(Cl)cc3[C@@H]2N2C(=O)c3ccc(Cl)cc3NC(=O)[C@@]12C,?,0.9,1.1,87.2*,22.9,0.2
Cc1cc(Oc2ccc(Cl)cc2Cl)nc(C#N)n1,nt,-1.0,nt,nt,nt,nt
COc1ccc(/C=N/NC(=O)c2ccc(C)cc2)cc1CN1CCN(c2ccc(F)cc2)CC1,-107.6*,-0.1,-72.1*,5.1,-20.1,8.1
CCOC(=O)c1cn(Cc2ccccc2)c(C(=O)OC(C)(C)C)c1O,-16.1,60.5*,8.3,nt,-5.5,nt
COc1ccc(CNCC(O)(c2ccccc2)c2ccc(F)cc2)cc1 (configuration not stated),-75.2*,0.3,11.4,13.1,1.6,-7.0
O/N=C(/C[n+]1cccc(Br)c1)c1ccc2ccccc2c1,nt,-1.1,nt,nt,nt,nt
Cc1nccn1CC(O)COc1ccc([N+](=O)[O-])cc1 (configuration not stated),-97.6*,0.6,-5.4,-3.7,-0.9,12.7
CCCCN(CCCC)C(=O)CN(C)S(=O)(=O)c1ccc2c(c1)c(=O)n(C)c(=O)n2C,nt,-0.8,nt,nt,-1.7,nt
